# Bioassay records from PubChem.
# This is a sample that favours compounds with a hit; in the whole collection about 2.8% have one here.
# CF NFkB block – blocks PAF-induced NF-kB reporter in cystic fibrosis cells; KKLEB NF-kB-GFP reporter, GFP fluorescence overnight; inhibition, % at 5 µM; 0.86% of 360,000 active;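 active means at least 50% inhibition at 5 µM, scaled per plate between neutral and stimulator controls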;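 further: PAF is a Pseudomonas aeruginosa culture filtrate used as stimulus; plate controls were PAF-stimulated DMSO wells for no effect and unstimulated DMSO wells for full effect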
# MITF TRPM1 inh – MITF TRPM1 promoter inhibition in SK-MEL-5 cells; SK-MEL-5 TRPM1 promoter luciferase, 24 h; inhibition, % at 12.5 µM; 0.83% of 330,000 active; AID 488899;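 active means mean inhibition across replicates of 60% or more, whatever share of single replicates reaches that level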
# Peg3 prom inh-1 – inhibitors of Peg3 promoter; AID 588405; HeLa PEG-Prom luciferase reporter, luminescence, overnight; 1.7% of 360,000 active; inhibition, % at 20 µM;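 active means inhibition of at least 50% at 20 µM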
# B2AR ag – human beta-2 adrenergic receptor agonism by FAP. P07550. Am2.2-beta2AR cells, FAP receptor internalization, flow cytometry. response, % (test concentration not listed). 0.43% of 340,000 active. AID 504454;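 active means response above a set limit, near 3 SD of response in nonfluorescent compounds, cut at about 42% in these data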
# Target sequence (P07550 whole entry, looked up): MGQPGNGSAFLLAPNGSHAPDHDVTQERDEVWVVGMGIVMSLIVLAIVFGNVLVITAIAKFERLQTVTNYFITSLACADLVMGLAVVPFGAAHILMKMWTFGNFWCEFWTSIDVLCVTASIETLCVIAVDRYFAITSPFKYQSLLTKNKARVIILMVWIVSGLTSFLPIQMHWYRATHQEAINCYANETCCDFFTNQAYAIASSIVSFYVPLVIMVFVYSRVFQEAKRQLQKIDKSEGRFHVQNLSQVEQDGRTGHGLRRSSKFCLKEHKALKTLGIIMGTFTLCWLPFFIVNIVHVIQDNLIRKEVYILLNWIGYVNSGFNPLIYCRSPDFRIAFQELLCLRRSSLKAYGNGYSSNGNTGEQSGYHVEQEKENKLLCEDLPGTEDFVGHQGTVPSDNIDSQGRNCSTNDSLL
# HIF-2a inh – blocks HIF-2a reporter activity; 786-0 RCC cells HIF-2a reporter, luciferase luminescence, overnight; inhibition, % at 18.8 µM; 0.72% of 360,000 active; AID 624352;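 active means inhibition of the luminescence signal of 40% or more relative to plate controls, in a single-dose primary screen at 18.75 µM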
# KKLEB cytotox – counter-screen for CF NF-kB inhibitors: cytotoxicity; 0.36% of 360,000 active; activity change (cytotoxicity), % at 5 µM; AID 602141; KKLEB CF airway cells viability, ATPlite luminescence, overnight; hits give low values; cells stimulated with P. aeruginosa culture filtrate;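 active means corrected activity change at or below -50% at 5 µM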
# Beta2AR ag CP1 – agonists of human beta-2 adrenergic receptor. shares compounds with B2AR ag. Am2.2-beta2AR cells, FAP surface receptor, flow cytometry; hits give low values. percent response (surface receptor), % at 10 µM. 25% of 1,100 active. AID 540358;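 active means surface receptor percent response at or below 58%, roughly 3 SD from nonfluorescent compounds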
# B2AR FAP counter – fluorescence artifact in beta-2AR agonist FAP counterscreen | shares compounds with B2AR ag | Am2.2 cells, FAP fluorogen flow cytometry; hits give low values | calls only at 10 µM | 1,100 tested, under 10 active | AID 588765;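 active means percent response below a set limit in fluorescence channel 1 and below 50% in channel 8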
# Peg3 prom inh-2 – confirmation of Peg3 promoter inhibitors. shares compounds with Peg3 prom inh-1. HeLa PEG-Prom luciferase reporter, luminescence, overnight. inhibition, % at 20 µM. 84% of 1,300 active;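 active means at 20 µM dose, 40% or more inhibition averaged across four replicates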
# The depositor's hits bear a star; i = inactive; / = not tested or not shown.
SMILES,CF NFkB block,MITF TRPM1 inh,Peg3 prom inh-1,B2AR ag,HIF-2a inh,KKLEB cytotox,Beta2AR ag CP1,B2AR FAP counter,others
COc1ccc(CCn2c(=O)[nH]c3cc(C(=O)NCCN4CCOCC4)ccc3c2=O)cc1OC,-7,5,18,69*,4,-21,/,i,
COc1ccc(CNCCC(c2ccc(OC)cc2)c2ccccc2OC)cc1 (stereo not drawn),1,20,19,16,18,2,90,i,
Cc1ccc(-n2c3nc(=O)[nH]c(=O)c-3cc3cc([N+](=O)[O-])ccc32)cc1,3,54,31,51*,36,-12,108,i,
CC(=NNC(=S)N1CCCC1)c1ccccn1,-1,/,26,/,-23,-4,/,/,
C[C@@H]1CN([C@H](C)CO)C(=O)c2cc(Br)cnc2O[C@@H]1CN(C)C(=O)Nc1cccc(F)c1,-14,/,12,/,-7,0,/,/,
NC(=O)c1cc([N+](=O)[O-])ccc1NCc1ccc(N)cc1,29,79*,81*,6,93*,-15,/,/,Peg3 prom inh-2=78*
Cc1cccc(-c2nnc(SCc3nc4ccccc4[nH]3)n2Cc2ccco2)c1,6,17,16,-4,13,-8,116,i,
C[C@@H](O)CNC(=O)c1[nH]cnc1C(=O)N[C@H](C)c1ccccc1,21,/,-2,/,2,-9,/,/,
CCOC(=O)N1CCN(Cc2c(F)cccc2F)CC1,-17,-11,-3,51*,12,11,101,i,
COc1ccccc1CNCC(O)Cn1c2ccccc2c2ccccc21 (stereo not drawn),25,84*,111*,55*,23,-18,111,i,Peg3 prom inh-2=97*
CCOc1ccc(NC(=S)Nc2ccc(OCC)cc2)cc1,-6,-6,11,5,5,6,/,/,
O=C(/C=C/c1ccccc1O)c1ccccc1,-18,-16,-24,15,-38,-8,/,/,
CC1ON=C(c2ccc(F)cc2)NC1=O (stereo not drawn),7,/,-11,/,2,1,/,/,
Cc1cccc(N/C=C/C(=O)c2ccc(Cl)cc2)c1,-2,-69,-301,-4,-273,-15,/,/,
COc1cc(C(=O)NC2CCN(C)CC2)ccc1Nc1ncc2c(n1)N(Cc1ccccc1)CCC(=O)N2C,-171,47,-105,21,-152,-29,/,/,
CN(CC(=O)Nc1ccc(F)c(F)c1F)C(=O)C1(c2ccccc2)CC1,14,/,14,/,23,-8,/,/,
CCCc1nc2oc3c(Cl)ncnc3c2c2c1CCCC2,6,28,99*,44*,20,-8,90,i,Peg3 prom inh-2=34
CCc1nc2ccc(C(=O)N(C)CCCN(C)C)cn2c1N(C)Cc1cc2ccccc2s1,3,/,12,/,8,-7,/,/,
CCCCN(C)CCNC(=O)c1cc(-c2cccnc2)nc2ccc(S(=O)(=O)N3CCC(C)CC3)cc12,14,12,96*,46*,25,-5,98,i,Peg3 prom inh-2=74*
COC(=O)[C@]1(Sc2ccc(C)cc2)CC(=O)N[C@@H]1c1ccccc1,/,/,/,/,-4,/,/,/,
CC1OC(CCc2cccc(Cl)c2)Cc2[nH]c(=S)[nH]c(=O)c21 (stereo not drawn),/,/,/,/,8,/,/,/,
CC(C)n1nnnc1C1c2ccccc2C(=O)N1CCCn1ccnc1 (stereo not drawn),/,/,/,/,-2,/,/,/,
CC(=O)Nc1sc(C)c(C)c1C(=O)OCC(=O)N(CC(C)C)c1c(N)n(Cc2ccccc2)c(=O)[nH]c1=O,83*,103*,101*,9,18,-96*,/,/,Peg3 prom inh-2=55*
Nc1cc(N)cc(-c2nc3ccccc3o2)c1,-6,9,-124,43*,-58,-4,116,i,
COc1cc(OC)cc(C(=O)Oc2c(CN3CCOCC3)cc(Cl)c3cccnc23)c1,-3,1,10,-5,17,6,89,i,
SMILES,CF NFkB block,MITF TRPM1 inh,Peg3 prom inh-1,B2AR ag,HIF-2a inh,KKLEB cytotox,Beta2AR ag CP1,B2AR FAP counter,others
CCC(c1nnnn1-c1c(C)cccc1C)N1CCN(c2ccc(C(F)(F)F)cc2[N+](=O)[O-])CC1 (stereo not drawn),/,/,/,/,5,/,/,/,
COc1ccc(C(=O)C(CCC(CNC(C)(C)C)C(=O)c2ccc(OC)cc2)CNC(C)(C)C)cc1 (stereo not drawn),42,95*,105*,54*,45*,-27,80,i,
CCOC(=O)C1(C)CCCN(C(=O)c2cc(C)on2)C1 (stereo not drawn),-4,/,-3,/,10,-7,/,/,
OC(CNCc1ccccc1)c1ccccc1 (stereo not drawn),4,-9,-5,-5,7,2,110,i,
CCOC(=O)CSc1nnc(CNc2ccc(Cl)cc2)n1-c1ccccc1,20,5,-1,108*,2,-6,99,i,
CCc1nc2c(OCc3c(C)noc3C)cccn2c1N(C)C(=O)c1ccccc1F,-10,/,-9,/,16,24,/,/,
Cc1cccc(CN2CCN(C3CN(Cc4cn(Cc5ccccc5)nn4)S(=O)(=O)C3)CC2)c1 (stereo not drawn),/,/,/,/,-3,/,/,/,
CCCCn1c2nc3ccccc3nc2c2c(=O)n(C(C)CC)cnc21 (stereo not drawn),-5,4,33,7,8,7,/,/,
CCC(=O)Nc1ccc(-c2nn3c(C)nnc3s2)cc1C,-5,-5,-34,60*,-23,5,80,i,
CCOC(=O)C1CCN(C(=O)c2ccc(OCC(=O)Nc3ccc(OCC)cc3)c(OC)c2)CC1,-3,10,11,8,9,-2,/,/,
CCCNC(=O)c1cc2c(c(-c3cccc(-c4ccc(F)cc4)c3)n1)[C@@H](CCO)N(S(=O)C(C)(C)C)C2 (stereo partly drawn),10,/,21,/,6,8,/,/,
CN(C)CCNc1ncnc2c1sc1nc(N3CCCC3)c3c(c12)CC(C)(C)OC3,16,20,57*,72*,24,-16,35*,i,Peg3 prom inh-2=67*
COc1cccc(NC(=O)CN(C)C(=O)c2cc(-c3ccc(F)cc3)nc3ccccc23)c1,1,-20,63*,13,-8,-19,/,/,Peg3 prom inh-2=73*
CCn1cc(C(=O)NCc2ccco2)c(=O)c2cc(S(=O)(=O)N3CC(C)CC(C)C3)ccc21 (stereo not drawn),-1,16,58*,-6,30,6,/,/,Peg3 prom inh-2=61*
COc1ccc([N+](=O)[O-])cc1NCc1c(F)cccc1F,9,/,8,/,8,8,/,/,
